# Results reported in PubChem BioAssay AID624167 (Sanford-Burnham Center for Chemical Genomics, 2012).
# Assay: inhibition of PEG-3 promoter-driven reporter – cell-based, HeLa, luciferase, CREF/GAPDH counter-screen panel, dose response (AID 624167)
# Details: CREF/GAPDH counter-screens; run 2, dose range 1, at 100 µM (top of the series)
row,Structure (SMILES),inhibition [%]
1,CCCCC(=O)NC(c1ccc(OC)cc1)c1ccc2cccnc2c1O (configuration not stated),20.5
2,COc1cc(Nc2c3ccccc3nc3ccccc23)cc(OC)c1OC,100
3,CC(=O)NC(c1ccc(Cl)cc1)c1ccc2cccnc2c1O (configuration not stated),64.1
4,COc1cccc(/C=N/NC(=O)c2c(C)nc3ccc(Cl)cn23)c1O,-51.4
5,CC(C)CCCCCCCCCCCCC(=O)NCC(=O)NC1C(O)C(O)C(Nc2ncnc3nc[nH]c23)OC1C(O)CO (configuration not stated),98.2
6,C=CCn1c(C)cc(C(=O)COc2ccc(C)nc2[N+](=O)[O-])c1C,51.8
7,O=C(COc1ccc2c(c1)CCC2)Nc1ccccn1,94.9
8,O=C(N/N=C/c1ccc(Cl)c([N+](=O)[O-])c1)c1cc(-c2ccc3c4c(cccc24)CC3)n[nH]1,98.4
9,COc1ccccc1Nc1nc(-c2sc(NC(=O)c3ccco3)nc2C)cs1,19.4
10,CCCCCCCn1c(=N)n(CC(=O)c2ccco2)c2ccccc21,90.6
11,COc1cc(CNCCCN2CCOCC2)cc(Br)c1OCc1ccc(Cl)cc1,90.7
12,COc1ccc(-n2cc(-c3ccccc3)c3c(N4CCOCC4)ncnc32)cc1,91.3
13,COCCCNC(=O)c1ccc(Cn2c(=O)c3ccccc3n(Cc3ccccc3C#N)c2=O)cc1,25.1
14,CCCC(=O)NC(c1ccc(C)cc1)c1ccc2cccnc2c1O (configuration not stated),57.9
15,O=C(Nc1ccccc1)c1nc[nH]c1C(=O)NCCCCCCNC(=O)c1[nH]cnc1C(=O)Nc1ccccc1,83
16,CC(=O)c1sc2c(c1OC(=O)c1ccc(Cl)cc1Cl)c(=O)n(-c1ccccc1)c(=S)n2-c1ccccc1,79.3
17,CC(=O)NC(c1ccc(Cl)cc1Cl)c1ccc2cccnc2c1O (configuration not stated),61.7
